# From PubChem BioAssay
# Pf Dd2 growth – blocks in vitro growth of P. falciparum Dd2; P. falciparum Dd2 growth, SYBR Green, 72 h; Potency, µM (series often up to 28.9 µM), without a hit: at the highest dose activity, negative = inhibition, usual class: inhibitors; hit rate 4.3% among 120,000; AID 1347417; active = well fitted inhibition curve with a large enough effect;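 also: plate controls were DMSO vehicle for no effect and reference drug for full effect; nearly all actives have a fitted effect of over 65% in size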
#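 Infected erythrocytes (Dd2, 0.3% parasitemia, 2.5% hematocrit final) are added to compound in RPMI-1640/Albumax II medium, grown 72 h at 37C in low oxygen, then lysed with saponin/Triton-X containing SYBR Green and read by fluorescence.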
# Starred values were filed as active, the others as inactive; i = inactive; ! = not confirmed by another sample; [ ] = another dose, or the depositor's remark. Shown is part of a subset that was picked to be rich in hits. Potency is read from the fitted curve at half-maximal effect.
SMILES,Pf Dd2 growth
Cc1cccc(C(=O)N2CCCC(c3noc(-c4cc5c(=O)[nH]c(C)cn5n4)n3)C2)c1 (stereo not drawn),5.6µM*
COCc1cc(C[C@@H]2CC[C@H](O)[C@@H](CNCc3ccccc3)O2)no1,i
Cc1cccc(NC(=O)CC2CCCCN(C)C2=O)c1 (stereo not drawn),-19%
COCCNC(=O)C[C@@H]1C[C@@H](C(C)C)[C@H](CNC(=O)c2cnccn2)C=C1C,2%[44.1 µM]
COc1ccc(-c2[nH]ncc2CNC(=O)[C@H]2CCC[C@@H](O)C2)cc1,-4%
COc1ccccc1CC(=O)N1CCCc2ncc(C(=O)N3CCN(CCO)CC3)cc21,17%[44.1 µM]
CCc1csc(CNC(=O)c2ccc(N(C)Cc3cccs3)nc2)n1,-15%
COc1cccc(NC(=O)C2CCCN2S(=O)(=O)c2ccc3c(c2)n(C)c(=O)c(=O)n3C)c1 (stereo not drawn),-16%
Cc1cccc(C(=O)N2CCc3cc(CNC(=O)c4ccc(Br)o4)ccc32)c1,1.3µM*
CC(C)c1ccc(OC(=O)c2cc(-c3ccccc3)on2)cc1,10%
CNCc1ccc(OC(F)(F)F)cc1,-5%[44.1 µM]
CC(C)(C)c1nc(C(=O)NCc2ccc(F)cc2)n2ccccc12,-10%
COc1ccc(C(=O)Nc2nc3c(s2)CCCC3)cc1Cl,-25%
Cc1ccc(NC(=O)CN2C(=O)CC(c3ccc(F)cc3)=Nc3ccccc32)cc1F,-28%
CS(=O)(=O)N[C@H]1CCN2C(=O)c3cc(Br)ccc3NC(=O)[C@@H]2C1,23%[44.1 µM]
COc1ccc(OC2CCN(C(C)=O)CC2)c(C(=O)NCc2csc(C(C)C)n2)c1,-17%
Cn1cccc1CN1CC2(C1)NC(=O)c1ccccc1O2,i
COCC(=O)Nc1ccc(-c2noc([C@@H]3CCCN3Cc3ccc(F)cc3)n2)cn1,-10%[44.1 µM]
CC(C)N1C[C@@H]2C[C@H]1C(=O)N(CC1CC1)c1ccccc1O2,11µM*
Cn1cc(-c2ccc(O)c(F)c2)c2nc(COc3ccc(Cl)cc3)cn2c1=O,10µM*
CN(Cc1ccccc1)Cc1nc2c(n1Cc1ccccc1)C(=O)N(Cc1ccccc1C#N)CCN2,10µM*
Cc1cc([N+](=O)[O-])ccc1NC(=O)CSc1nccn1C,45%
Cc1oc(-c2cccc(Cl)c2)nc1CN1CCOCC1,2%
Cc1nc2c(c(-c3ccc(O)cc3)n1)CN(Cc1cncs1)CC2,-7%[44.1 µM]
COc1ccc(N2CCN(S(=O)(=O)CCNC(=O)c3cc(=O)c4ccccc4o3)CC2)cc1,i
SMILES,Pf Dd2 growth
O=C(Nc1ccc2c(N3CCOCC3)ncnc2c1)c1ccc(F)c(Cl)c1,2.5µM*
Cn1c(C(=O)N2CCCC(C(=O)N3CCN(c4ccccc4)CC3)C2)cc2sccc21 (stereo not drawn),-3%
CC(C)CN1C2CCC1CN(C(=O)c1ccncc1)C2,i
Cc1cc(CN2CCC3(CC2)CC(=O)c2ccc(Cl)cc2O3)no1,i
O=C(NCc1ccccc1)c1ccc(-c2cccc3c2CCNC3)o1,11µM*
O=C1NC(C(=O)Nc2cccc(F)c2)Cn2cccc21 (stereo not drawn),23%
CCN(c1ccccc1)S(=O)(=O)c1cc(C(=O)Nc2ccc(Br)cc2)ccc1F,i
CCOc1ccc2c(c1)c(=O)c(C(=O)c1ccccc1)cn2Cc1ccccc1,-5%
COC(=O)[C@@H]1C[C@H](NC(=O)c2[nH]nc(N)c2-c2ccccc2)CN1C,18%
Cc1cc(F)ccc1OC1CN(CC2CC2)C1,-20%[44.1 µM]
COc1ccc(OC)c(NC(=O)c2noc3c2CCCC3)c1,-14%
CC1CN(S(=O)(=O)c2ccc3c(c2)NC(=O)CC(=O)N3)c2ccccc2O1 (stereo not drawn),26%
COc1ccc(C(=O)NCCn2cc(SCc3cc(C)ccc3C)c3ccccc32)cc1,-18%
O=C1CC2(CCN(CC3CC3)CC2)Oc2ccccc21,i
O=C(Cn1ccn(-c2ccc(F)cc2)c(=O)c1=O)NCCc1ccccc1,42%
COc1ccc(C(=O)N2CCC(Cn3c(C)cnc3-c3cccnc3)CC2)c(OC)c1,-21%
COc1cccc(-c2noc(CC3CCN(C(=O)c4ccc(C)cc4)CC3)n2)c1,i
Cc1ccc(-n2c(C3CCN(C(=O)c4ccc(C(C)(C)C)cc4)CC3)n[nH]c2=O)cc1,4.5µM*
Cc1ccc2nc(C3CCN(Cc4cccc(-c5cccnc5)c4)CC3)[nH]c(=O)c2c1,8.9µM*!
CC(=O)N1CCC(Cn2c(C)cnc2C2CC2)CC1,12%
CCN(CC)C(=O)C(NC(=O)c1ccc(F)cc1)C1CCN(C(=O)CC(C)C)CC1 (stereo not drawn),-24%
O=C(Nc1cc(F)ccc1F)N1CCC(CN2CCCC2)CC1,i
COC1C(=O)N(c2cccc(F)c2)C12CCN(C(=O)c1ocnc1C)CC2 (stereo not drawn),-11%
Cn1cc(CN2C[C@H](C(=O)Nc3ccccc3)C[C@@H]2c2cccc(C(F)(F)F)c2)cn1,-21%[44.1 µM]
Cc1ccc(N2CCN(C(=O)c3cnn(-c4ccc(F)cc4F)c3C3CCN(C(=O)OC(C)(C)C)CC3)CC2)c(C)c1,7.9µM*
SMILES,Pf Dd2 growth
COc1cccc(CC(=O)N2CCC(c3n[nH]c(=O)n3Cc3ccc(F)cc3)CC2)c1,-4%
CCN(CC)c1cc(CCC(=O)NCc2ccc(Cl)cc2)ccn1,5µM*
Cc1cnc(CCNC(=O)Nc2ccc3c(c2)OCCO3)n1C1CC1,-16%
CCOC(=O)C1=C(C)N=C2SC=C(CC(=O)NCC3CCCO3)N2C1c1ccc(Cl)cc1 (stereo not drawn),2.2µM*
COc1ccc(Cl)cc1NC(=O)N1CCC(CN2CCCCCC2)CC1,-11%
COc1cccc(C2=CC(c3ccccc3F)n3c(nc4ccccc43)N2)c1 (stereo not drawn),11%
O=C(O)C1CN(S(=O)(=O)C2CC2)CC12CCCCC2 (stereo not drawn),9%
COc1ccccc1CNC(=O)[C@H]1CCC[C@H]1NC(=O)c1ccncc1,14%
Cn1nccc1CN1CCCC2(CNc3ccccc3[S+](=O)([O-])N2)C1 (stereo not drawn),-3%
CN1CCN(C(=O)Cc2c[nH]c3ncc(-c4cccc(OC(F)(F)F)c4)cc23)CC1,i
Cc1csc(NC(=O)C2c3ccccc3C(=O)N(Cc3ccccc3)C23CCCC3)n1 (stereo not drawn),3.5µM*
CN1C(=O)CO[C@H]2CN(C(=O)c3cnccn3)C[C@H]21,35%[44.1 µM]
CN1C(=O)C2(CCN(Cc3cncs3)C2)c2ccccc21 (stereo not drawn),i
COCCN1C(=O)c2ccccc2C(C(=O)NCc2ccccc2)C12CCCCC2 (stereo not drawn),-28%
O=C(Cn1c(=O)n(Cc2nc(-c3ccccc3)no2)c(=O)c2cc3c(cc21)OCO3)Nc1ccc(Cl)cc1,10µM*
CN1C(=O)c2ccccc2Sc2ccc(NC(=O)Nc3ccccc3F)cc21,-14%
CC(=O)N1CCc2nc(C(C)C)nc(-c3ccc(O)cc3)c2C1,-14%[44.1 µM]
O=C(COc1ccccc1)Nc1sc2c(c1C(=O)Nc1ccccc1)CCCCC2,25%
CCN(C(=O)c1cc2c(=O)oc3ccc(C)cc3c2s1)c1cc(OC)ccc1OC,1%
O=C(NCc1cccs1)c1nc(-c2ccc(F)cc2)c2ccccn12,-22%
O=C(NCc1c[nH]c2ncccc12)c1cccc2[nH]ccc12,-21%[44.1 µM]
CCc1ccc(C(=O)c2cn(CC(=O)Nc3ccc(OC)cc3OC)c3ccc(CC)cc3c2=O)cc1,i
